From PubChem BioAssay (NCI)
“And” between values parts separate entries of the source, which are not always exact repeats. Equal entries are not always repeated. The panel holds about 79,000 compounds, 15% with a hit somewhere; the sample as a whole holds those more often. Some compounds were tested as several samples or in several runs, with calls that do not always agree. The source made the active and inactive calls. Rule as the data show it: active = growth inhibition above about 70%; inactive = the rest.

How the values were obtained:
[1] = NCI Yeast Anticancer Drug Screen. Data for the rad50 strain (AID 155);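 also: 0% = growth of vehicle-only cultures of the same strain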; details: S. cerevisiae rad50 strain growth inhibition; at 50.0 µM; stronger effect = higher value
Procedure, shortened: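 Inhibition values express reduced yeast growth in compound-treated cultures relative to vehicle-treated controls.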

[2] = NCI Yeast Anticancer Drug Screen. Data for the mec2-1 strain (AID 157); details: S. cerevisiae mec2-1 strain, at 50.0 µM, stronger effect = higher value
Procedure, shortened: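 Mutant yeast (mec2-1) grown with compound; growth inhibition relative to vehicle control reported.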

[3] = NCI Yeast Anticancer Drug Screen. Data for the sgs1 mgt1 strain (AID 161);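 also: 0% = growth of cultures given vehicle only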; details: S. cerevisiae sgs1 mgt1 strain, at 50.0 µM, stronger effect = higher value
Procedure, shortened: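 Yeast cells carrying a defined DNA-repair defect were exposed to test compounds. Growth inhibition was measured relative to vehicle-treated controls.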

[4] = NCI Yeast Anticancer Drug Screen. Data for the cln2 rad14 strain (AID 165);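 also: 0% = growth equal to vehicle treated cultures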; details: S. cerevisiae cln2 rad14 strain, at 50.0 µM, stronger effect = higher value
Procedure, shortened: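 Readout is yeast growth inhibition versus vehicle-treated controls, using a strain with cln2 and rad14 alterations exposed to compound.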

[5] = NCI Yeast Anticancer Drug Screen. Data for the bub3 strain (AID 167); details: S. cerevisiae bub3 mutant strain, at 50.0 µM, stronger effect = higher value
Procedure, shortened: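 Steps: expose the mutant yeast strain to compound; grow alongside vehicle-treated cultures; measure growth; express inhibition against the vehicle cultures.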

[6] = NCI Yeast Anticancer Drug Screen. Data for the mlh1 rad18 strain (AID 175); details: S. cerevisiae mlh1 rad18 strain growth inhibition; at 50.0 µM; stronger effect = higher value
Procedure, shortened: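 Genetically defined yeast (DNA repair-deficient) exposed to compounds; growth inhibition determined relative to vehicle.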

CC/C(=N/NC(N)=O)C1=CCCCC1
growth inhibition [1]: -5.6% (inactive) and 3.4% (inactive)
growth inhibition [2]: -3.7% (inactive) and -0.85% (inactive)
growth inhibition [3]: -1.5% (inactive) and -15.2% (inactive)
growth inhibition [4]: -35.5% (inactive) and -33.9% (inactive)
growth inhibition [5]: -15.2% (inactive) and -9.7% (inactive)
growth inhibition [6]: -0.4% (inactive) and -14.7% (inactive)

O=c1[nH]c(=O)n(C2OC(CO)C(O)C2O)c2nccnc12 (stereo unspecified)
growth inhibition [1]: 10.5% (inactive) and 5.1% (inactive)
growth inhibition [2]: 8.9% (inactive) and 4.95% (inactive)
growth inhibition [3]: 0.55% (inactive) and -5.75% (inactive)
growth inhibition [4]: 26.8% (inactive) and 2.95% (inactive)
growth inhibition [5]: -13.2% (inactive) and -20.9% (inactive)
growth inhibition [6]: 4.55% (inactive) and -11.4% (inactive)

CCCCCC(O)C1C(=O)OC(C)C(O)/C=C/C=C/C=C/C=C\C=C(\C)C(O)CC(O)CC(O)CC(O)CC(O)CC(O)CC1O (stereo unspecified)
growth inhibition [1]: 2.6% (inactive) and 13.8% (inactive)
growth inhibition [2]: 16.9% (inactive) and -17.5% (inactive)
growth inhibition [3]: -18.1% (inactive) and -4.65% (inactive)
growth inhibition [4]: 68.2% (inactive) and 1.3% (inactive)
growth inhibition [5]: 5.85% (inactive) and 12.3% (inactive)
growth inhibition [6]: 62.3% (inactive) and 6.3% (inactive)

O=C(O)CN(CCO)CCO
growth inhibition [1]: -17.9% (inactive) and -21.6% (inactive)
growth inhibition [2]: 7.65% (inactive) and -16.6% (inactive)
growth inhibition [3]: 21.4% (inactive) and 12.2% (inactive)
growth inhibition [4]: -29.1% (inactive) and 1.45% (inactive)
growth inhibition [5]: -27.9% (inactive) and -16.8% (inactive)
growth inhibition [6]: -18% (inactive) and 10.1% (inactive)

O=C(OCC(OC(=O)c1ccccc1)C(OC(=O)c1ccccc1)c1cnn(-c2ccccc2)n1)c1ccccc1 (stereo unspecified)
growth inhibition [1]: -24.1% (inactive) and 4.05% (inactive)
growth inhibition [2]: 4.1% (inactive) and 15.4% (inactive)
growth inhibition [3]: -34.4% (inactive) and -11.9% (inactive)
growth inhibition [4]: -35% (inactive) and -15.7% (inactive)
growth inhibition [5]: -10.8% (inactive) and -1.55% (inactive)
growth inhibition [6]: -4.25% (inactive) and 17.6% (inactive)

O=C1O/C(=C(/C(=O)O)c2ccc(O)cc2)C(O)=C1c1cc2c3c(c(O)cc(C4=C(O)/C(=C(\C(=O)O)c5ccc(O)cc5)OC4=O)c3c1)OC2=O
growth inhibition [1]: -12.8% (inactive) and -7% (inactive)
growth inhibition [2]: -7.25% (inactive) and -10.4% (inactive)
growth inhibition [3]: -8.55% (inactive) and 5.6% (inactive)
growth inhibition [4]: -0.65% (inactive) and -9.85% (inactive)
growth inhibition [5]: -5% (inactive) and -1.65% (inactive)
growth inhibition [6]: 3.4% (inactive) and 4.6% (inactive)

Cc1ccc(C(O)(C(F)(F)F)C(O)(c2ccc(C)cc2)C(F)(F)F)cc1 (stereo unspecified)
growth inhibition [1]: 36.8% (inactive) and 99.2% (active)
growth inhibition [2]: 1.9% (inactive) and 99.5% (active)
growth inhibition [3]: -12.8% (inactive) and 99.3% (active)
growth inhibition [4]: -10.2% (inactive) and 99.4% (active)
growth inhibition [5]: -8.85% (inactive) and 99.3% (active)
growth inhibition [6]: -5.75% (inactive) and 99% (active)

CC(=O)c1ccc(-c2ccccc2-c2ccccc2)cc1
growth inhibition [1]: -9.3% (inactive) and 43.7% (inactive)
growth inhibition [2]: 5.95% (inactive) and 3.5% (inactive)
growth inhibition [3]: 3.6% (inactive) and 16.4% (inactive)
growth inhibition [4]: -21.2% (inactive) and -26.1% (inactive)
growth inhibition [5]: -0.3% (inactive) and 4.35% (inactive)
growth inhibition [6]: 1.15% (inactive) and 33.1% (inactive)

CC(C)(C)c1cc([N+](C)(C)C)cc(C(C)(C)C)n1
growth inhibition [1]: 1.6% (inactive) and 19.6% (inactive)
growth inhibition [2]: -5.3% (inactive) and 8.25% (inactive)
growth inhibition [3]: 1.05% (inactive) and 14.8% (inactive)
growth inhibition [4]: 2.3% (inactive) and -16.7% (inactive)
growth inhibition [5]: 20.6% (inactive) and -2.05% (inactive)
growth inhibition [6]: 6.3% (inactive) and -5.55% (inactive)

Cc1ccc(C2SCC(=O)N2CCN2C(=O)CSC2c2ccc(C)o2)o1 (stereo unspecified)
growth inhibition [1]: 7.1% (inactive) and 5.95% (inactive)
growth inhibition [2]: 16.1% (inactive) and 8.45% (inactive)
growth inhibition [3]: -2.45% (inactive) and 17.6% (inactive)
growth inhibition [4]: 3.15% (inactive) and -0.1% (inactive)
growth inhibition [5]: -1.45% (inactive) and -3.45% (inactive)
growth inhibition [6]: 13.2% (inactive) and -12.4% (inactive)

ClCC(CCl)(CCl)CCl
growth inhibition [1]: 24.6% (inactive) and 1.15% (inactive)
growth inhibition [2]: 6.95% (inactive) and -12.9% (inactive)
growth inhibition [3]: 13.4% (inactive) and 7.95% (inactive)
growth inhibition [4]: 6% (inactive) and 20.1% (inactive)
growth inhibition [5]: 12.3% (inactive) and -0.2% (inactive)
growth inhibition [6]: 5.85% (inactive) and 1.45% (inactive)

CC1CC(=O)C2CC1C2(C)C (stereo unspecified)
growth inhibition [1]: 18% (inactive) and 27.3% (inactive)
growth inhibition [2]: -9.05% (inactive) and 0.3% (inactive)
growth inhibition [3]: -2.15% (inactive) and 11.7% (inactive)
growth inhibition [4]: -0.85% (inactive) and 12.1% (inactive)
growth inhibition [5]: 6% (inactive) and 14.1% (inactive)
growth inhibition [6]: -6.1% (inactive) and 23.9% (inactive)

CC(C)C1C=C2CCC3C(C)(C(=O)O)CCCC3(C)C2CC1 (stereo unspecified)
growth inhibition [1]: 79.6% (active) and 46.2% (inactive)
growth inhibition [2]: 68.2% (inactive) and 58.1% (inactive)
growth inhibition [3]: 22.8% (inactive) and 48% (inactive)
growth inhibition [4]: 73.7% (active) and 65.3% (inactive)
growth inhibition [5]: 65.2% (inactive) and 44.9% (inactive)
growth inhibition [6]: 81.7% (active) and 49.9% (inactive)

CC(=O)C1CC(CC(=O)O)C1(C)C (stereo unspecified)
growth inhibition [1]: 4.65% (inactive) and 10.1% (inactive)
growth inhibition [2]: -7.25% (inactive) and 9.75% (inactive)
growth inhibition [3]: -4.4% (inactive) and 12.5% (inactive)
growth inhibition [4]: 13.9% (inactive) and 10.6% (inactive)
growth inhibition [5]: -1.6% (inactive) and 4.9% (inactive)
growth inhibition [6]: 3.3% (inactive) and 14.9% (inactive)

O=C(c1ccco1)C(O)c1ccco1 (stereo unspecified)
growth inhibition [1]: 18.4% (inactive) and -8.55% (inactive)
growth inhibition [2]: -12.6% (inactive) and -3.75% (inactive)
growth inhibition [3]: 1.55% (inactive) and 11.1% (inactive)
growth inhibition [4]: 3.95% (inactive) and -7.7% (inactive)
growth inhibition [5]: 15.7% (inactive) and 1.55% (inactive)
growth inhibition [6]: -0.05% (inactive) and -12.2% (inactive)

NC(N)=NCCCC1NC(=O)C(Cc2ccc(O)cc2)NC1=O (stereo unspecified)
growth inhibition [1]: 15.3% (inactive) and -3.3% (inactive)
growth inhibition [2]: 21.8% (inactive) and -3.25% (inactive)
growth inhibition [3]: 48.9% (inactive) and -4.85% (inactive)
growth inhibition [4]: -5.05% (inactive) and -8.55% (inactive)
growth inhibition [5]: 38.2% (inactive) and 3.55% (inactive)
growth inhibition [6]: 33.2% (inactive) and -1.6% (inactive)

COc1cc(N)ccc1NC(C)=O
growth inhibition [1]: -5.25% (inactive) and 0.6% (inactive)
growth inhibition [2]: -13.6% (inactive) and -12.7% (inactive)
growth inhibition [3]: 4.45% (inactive) and -35.6% (inactive)
growth inhibition [4]: 18.4% (inactive) and -41% (inactive)
growth inhibition [5]: -0.9% (inactive) and -2.55% (inactive)
growth inhibition [6]: 18.8% (inactive) and -21.4% (inactive)

CC(C(=O)O)C(=O)O.[NH-]C1CCCCC1[NH-].[Pt+2]
growth inhibition [1]: 8.5% (inactive) and 16.2% (inactive)
growth inhibition [2]: 6.7% (inactive) and 5.2% (inactive)
growth inhibition [3]: -11.1% (inactive) and -3.45% (inactive)
growth inhibition [4]: 11.2% (inactive) and -0.05% (inactive)
growth inhibition [5]: 20.4% (inactive) and 21.3% (inactive)
growth inhibition [6]: 32.3% (inactive) and 34.4% (inactive)

O=C(O)CC(NC(=O)OCc1ccccc1)C(=O)O (stereo unspecified)
growth inhibition [1]: -30.5% (inactive) and -21.3% (inactive)
growth inhibition [2]: -16.4% (inactive) and 9.65% (inactive)
growth inhibition [3]: -6.2% (inactive) and 0.8% (inactive)
growth inhibition [4]: 16.5% (inactive) and -33.6% (inactive)
growth inhibition [5]: 1.55% (inactive) and 4.65% (inactive)
growth inhibition [6]: -8.75% (inactive) and -16.1% (inactive)

OC1C(O)C2(c3ccccc3)OC1(c1ccccc1)c1ccccc12 (stereo unspecified)
growth inhibition [1]: 13.2% (inactive) and 7.35% (inactive)
growth inhibition [2]: -5.9% (inactive) and -2.35% (inactive)
growth inhibition [3]: -5.8% (inactive) and -5.6% (inactive)
growth inhibition [4]: 4.35% (inactive) and 2% (inactive)
growth inhibition [5]: -0.25% (inactive) and -1% (inactive)
growth inhibition [6]: -13.5% (inactive) and -9.9% (inactive)

CC(O)c1nc2c([nH]1)c(=O)n(C)c(=O)n2C (stereo unspecified)
growth inhibition [1]: -4.3% (inactive) and -3.1% (inactive)
growth inhibition [2]: -6.2% (inactive) and -8.9% (inactive)
growth inhibition [3]: -5.6% (inactive) and -2% (inactive)
growth inhibition [4]: -30.3% (inactive) and -16.9% (inactive)
growth inhibition [5]: 5.7% (inactive) and -13.9% (inactive)
growth inhibition [6]: 9.15% (inactive) and -23.2% (inactive)
